# Whole data set: some 24,000 sequences, median “enrichment r” near 0.99, cut for the highest 2% near 3.7. The sample holds the highest values, similar sequences and a random draw of the others, so the mix is not that of the screen.
# T1: UNK ZnF1-3 (human, UniProt Q9C0B0 31-174)
# T1 sequence: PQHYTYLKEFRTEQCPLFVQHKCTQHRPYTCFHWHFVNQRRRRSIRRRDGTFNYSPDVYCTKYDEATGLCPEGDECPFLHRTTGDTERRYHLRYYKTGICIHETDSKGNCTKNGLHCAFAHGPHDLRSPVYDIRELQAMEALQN
# B1: chr22:38201524:38201525:+_ENSG00000189060_ENST00000340857|hu_hu|FALSE|FALSE (ssRNA)
# RNA: GGGAGUUCUACAGUCCGACGAUCCGCAGGGGCGGACGUGGAAUUCUCGGUCAUGGUGGCCUGUCUGGUCCGGCUGUUGAAGGCGCCUUCCAAAGGGCCAGCCCUCGUCGGAGGCUGAGCAAAGCCUGCCUCGGGAUCUGCUCCCAACAGAGGAUUGAGCAUCA
# B2: chr16:17038481:17038482:+_ENSMUSG00000063358_ENSMUST00000069107|mus_mus|FALSE|FALSE (ssRNA)
# RNA: GGGAGUUCUACAGUCCGACGAUCCUUGUCCUGACCAAUUUAAGAUCUGUAUCCUGGCUGGAAUCUAGCAGUCUCUUCAAAAAUGAGUUCUUUGAGCUUCUCCUUAGGUAAGUCGUCCAACUCCAUGUCAAACUUGAAUGGCGCCAACAGAGGAUUGAGCAUCA
# B3: chr11:77336104:77336105:-_ENSG00000074201_ENST00000525064|hu_mus|hu_hu_hu_mus_False|48_108 (ssRNA)
# RNA: GGGAGUUCUACAGUCCGACGAUCCUCGCACAUUGCAGUGAACAUCGCCUCCAAUGCUGACUUAUCACUGGGCACAAAUCGAAAUUCAGUAAUAGGUUCAACAUCAUCAUUGUCUUCCUCAUCUUCAUCAGAGAGAGGUUCUUUCAACAGAGGAUUGAGCAUCA
# B4: 42454244_42454364_2548_CDS_ENSG00000166887_ENST00000318006|human|control|control (ssRNA)
# RNA: GGGAGUUCUACAGUCCGACGAUCAUGGAGAAGGUUCUUGAGCACUUGAUUGAACCGUUUCUUUUGUGCAUUUUCUUCCAAGACCUUUUCCAGGAAGAUGCGUAUGUCAUUGAUCUGAGUGUUUGCUGGCAGAAGGUUGAGGGCCAACAGAGGAUUGAGCAUCA
# B5: chr3:9412954:9412955:+_ENSG00000134077_ENST00000452837|hu_mus|hu_hu_hu_mus_False|1_78 (ssRNA)
# RNA: GGGAGUUCUACAGUCCGACGAUCGGUUGAUAUCUCUUCUUUGAUGGCUGGAUUUUCAUAAUAAUCUAAGAUAUGUGAAUCUGAAGUGCUGCUGGCAUGCUUUUUCUUACCAUCUUUCUCAUCUGCUUUGUCUCCUUGUCCAUUCAACAGAGGAUUGAGCAUCA
# B6: chr5:56189439:56189440:+_ENSG00000095015_ENST00000399503|hu_hu|FALSE|FALSE (ssRNA)
# RNA: GGGAGUUCUACAGUCCGACGAUCAAAGACUGGAUGCUUCAGUAGCUCUCUUGAUGGAGGUCUGUCCUGAGGUUGAAGUUCUAAACAACGAAGAGCCACAUCUCGUAAACCAGGAGACAAAUGUGAAGGGAUCGAUGGAGCAGUCAACAGAGGAUUGAGCAUCA
# B7: 32390341_32390461_6886_3pUTR_ENSMUSG00000053774_ENSMUST00000115151|mouse|control|control (ssRNA)
# RNA: GGGAGUUCUACAGUCCGACGAUCACUUUAACCCAAGGAGGACCCAGAGGUUCAAGGUUAUGUUCAACUAACUACACAGUCACUGAAGAGGUCAGCCUGAUCCAGGACAACCAGGACUAGAUAAAGAAAACUUAUCUCAAAGAACAACAGAGGAUUGAGCAUCA
# B8: chr3:148802587:148802588:-_ENSG00000071794_ENST00000310053|hu_mus|FALSE|FALSE (ssRNA)
# RNA: GGGAGUUCUACAGUCCGACGAUCUCCAACAACUUGUCCUCUCAUAGUUCCAAAUAAAACCAAAUCUUGCUCUUCAUCACUCGUUAGGAAGUCAUCUGGAGGAAUAAUGUCUUGGAAUUCAAAAUGUGGCAAGAAAGUUGAGUACAACAGAGGAUUGAGCAUCA
# B9: 54532081_54532201_669_3pUTR_ENSMUSG00000073678_ENSMUST00000097739|mouse|control|control (ssRNA)
# RNA: GGGAGUUCUACAGUCCGACGAUCGACUGAGCAGAGACAUAAAGAAAGCAAAAGAAACACCACAGGGAAGGUUUCAACUGUAGUAACCAGACAUCUACACCAAAAAUGGAUUGUGCAAAACAACUGAUUUUUUUUUUUUUUUUACAACAGAGGAUUGAGCAUCA
# B10: chr4:148551591:148551592:-_ENSMUSG00000063077_ENSMUST00000060537|mus_hu|mus_mus_mus_hu_False|1_48 (ssRNA)
# RNA: GGGAGUUCUACAGUCCGACGAUCACCUGACAAAAUUAAAUAUCCCUGUAAAUUAGACAAUAAGCAGCAGGCAACAAAGUCUUUGCUUUGAAAUAUGUGCCAGGAAAAGUCAUCUUGUUUUUAGAUCUCAAGAGACACAACCAUCAACAGAGGAUUGAGCAUCA
# B11: chr14:52780626:52780627:-_ENSMUSG00000035726_ENSMUST00000046709|mus_mus|FALSE|FALSE (ssRNA)
# RNA: GGGAGUUCUACAGUCCGACGAUCUGAGCACUGCACCACAUAUGGACUUGUAAGGAGGAAAAAAAAAAAAAAAAAAAAAAAAAAAACAGCCACGAGUGCCAGUGUUUGUCUUCUGAUGCAGCAAAAACAACCCCAGAAUGUGCACAACAGAGGAUUGAGCAUCA
# B12: chr7:141441981:141441982:+_ENSG00000106028_ENST00000265304|hu_mus|hu_hu_hu_mus_False|38_38 (ssRNA)
# RNA: GGGAGUUCUACAGUCCGACGAUCCUCAUGUCUUACAAACUGACGAAAUACCUGUAACACAGGUCUUCGAAACAUGGCUUCUGUUUUUCUUACAACCAGUCUAAUCUGCUUUUCCUAAAGGAAAGAAAGAAAAGAGAAAAAUGACAACAGAGGAUUGAGCAUCA
# B13: 2840810_2840930_7205_3pUTR_ENSG00000087266_ENST00000503393|human|control|control (ssRNA)
# RNA: GGGAGUUCUACAGUCCGACGAUCUGAGACCCUGUCUCAGAAAAAAAAAAAAAGAAAAGAAAAAGAAAAAGACAACAAGUUAAAAAAUGGGCAAAAGAUGAUAGACACUUCACAGGAGACAAAAUCAAAAUGGUUAAUAAAAACCAACAGAGGAUUGAGCAUCA
# B14: 110765750_110770449_1192_CDS_ENSG00000174437_ENST00000539276|human|control|control (ssRNA)
# RNA: GGGAGUUCUACAGUCCGACGAUCCUCAUUAAGGGAACAAGUAUCACCUUCCACUCUGUCCAGAAUGAACAUCCUGCAGACUGACAUCUGGUUUGUUGUAAGUGUACCAGUCUUGUCUGAGCAGAUAACAGAAGUACAACCAAGCAACAGAGGAUUGAGCAUCA
# B15: chr3:142455422:142455423:-_ENSMUSG00000004591_ENSMUST00000043812|mus_hu|FALSE|FALSE (ssRNA)
# RNA: GGGAGUUCUACAGUCCGACGAUCGAAAAAACAAUAAAGUCAUAGAUUAGGAGAAAAAAAUAUAAAAUCAAACCAAACCAAAACAAACAAAAAACUACAGGCAAGUGGAAAGUCAUGGUUUGUAAAAAGACAACCCUAAAAGAGCAACAGAGGAUUGAGCAUCA
# B16: chr1:33860009:33860010:-_ENSMUSG00000042197_ENSMUST00000044455|mus_mus|motif|central (ssRNA)
# RNA: GGGAGUUCUACAGUCCGACGAUCGCUGGAGAUAUCCCAAGGAACUGACGAGCUCUCACUUGGCCUAGAAUGAUGAAAUCGGAAACAACUCCUGGACUGCAGAUCACGUAUGACUCGGGACAUCUCAGCCACUUGUGUCUGGAGCAACAGAGGAUUGAGCAUCA
# B17: chr1:39494447:39494448:+_ENSG00000168653_ENST00000372967|hu_mus|hu_hu_hu_mus_False|98_98 (ssRNA)
# RNA: GGGAGUUCUACAGUCCGACGAUCGCACCGAGCGGCGAUCUUGUAGGGCUGUUCUGCGCUUAGGAACAUAAAGUGCCGGUCCAGGCUGAUGCCCAGCUUUUUCUGUAUGUCAAGGAAAGGCAUGGCUCUGCAGUGCCCUUGUCACAACAGAGGAUUGAGCAUCA
# B18: chr16:75674161:75674162:-_ENSG00000065427_ENST00000302445|hu_hu|motif|central (ssRNA)
# RNA: GGGAGUUCUACAGUCCGACGAUCCCUACCUGCCACCUUUAAGGUGAUGUCAGUCAGGUGAUCCCCAGGCUGCAGGUGACGGUAUUUUUGGAUGAAGUCAGUGAGUGAGAUGUCUACAUGGAACUUGUGUGGGUAUGGGUCUUCCAACAGAGGAUUGAGCAUCA
# B19: 76004153_76004273_12107_CDS_ENSMUSG00000022565_ENSMUST00000071869|mouse|control|control (ssRNA)
# RNA: GGGAGUUCUACAGUCCGACGAUCCUUCAUGGCCUGGAAGAGGGAGAUGAGUUUCCCAGAGUAGGGGUCCUUGUAGCCAGUGACGGCACGCUCAGCUGACAGCAGCUUGUCCUUGAACUCGGGGCCCACAAUACCCAUACGAACCAACAGAGGAUUGAGCAUCA
# B20: chr11:93905761:93905762:+_ENSMUSG00000020859_ENSMUST00000103168|mus_mus|motif|central (ssRNA)
# RNA: GGGAGUUCUACAGUCCGACGAUCCGCUGGCACCCCGGUAGAAAUAGAAAAGUGCACAAGCAGCAAAACAGAGAGAGAUACGGAGAUCGCAGAAUUAAUGACCACCGCCCCGCCAACAAAGCCAAACACAAACAGCAGCAUGCACAACAGAGGAUUGAGCAUCA
# B21: chr13:113691719:113691720:-_ENSMUSG00000016018_ENSMUST00000022281|mus_hu|FALSE|FALSE (ssRNA)
# RNA: GGGAGUUCUACAGUCCGACGAUCGUAUUCACCAGAAGAAAUCCAUCGGAAAUCCUUCCCAUCAAAUUUGCGGGCAUUUGUAAAUAAAACAGUUCUAGCUGGCAUGUUAAUUCCCAUAGCAAAGGUCUCCGUGGCAAAUAAGGCCAACAGAGGAUUGAGCAUCA
# B22: chr7:135612788:135612789:-_ENSG00000105887_ENST00000393085|hu_mus|FALSE|FALSE (ssRNA)
# RNA: GGGAGUUCUACAGUCCGACGAUCGCCAAGAGGUGAAAACAAAGGUCUCAAAACACCCUGUUGCAUUAUAUUGACUCAUAGACUGAUCAUGUGCCUUCCACUUCCUAGCAGAAUGUCCAACUCUAUAGCUGCUUGGCCUUUUGGCAACAGAGGAUUGAGCAUCA
# Molecular target: T1, UNK ZnF1-3
# Test: nsRBNS (natural sequence RNA bind-n-seq); RBNS binding buffer (assumed for nsRBNS): 25 mM Tris pH 7.5, 150 mM KCl, 3 mM MgCl2, 0.01% Triton X-100, 500 ug/ml BSA, 20 U/ml SUPERase-In, 4 C; UNK is unkempt and MSI1 is Musashi-1; names of the RNAs are library labels; protein concentration not given here; high values mean tight binding
row,Binder,binding signal [enrichment R]
1,B1,0.944
2,B2,0.719
3,B3,0.872
4,B4,1.14
5,B5,0.44
6,B6,1.08
7,B7,1.33
8,B8,1.23
9,B9,4.75
10,B10,1.29
11,B11,12.8
12,B12,0.817
13,B13,8.04
14,B14,0.886
15,B15,3.8
16,B16,0.781
17,B17,0.548
18,B18,0.761
19,B19,1.29
20,B20,2.32
21,B21,1.77
22,B22,1.02
